The record followed here is the supplement of paper PMC13380429.

The structures appear in SMILES notation. Values without a mark were called inactive.

In this assay the test system is Vero E6 infected with SARS-CoV-2. Briefly: inhibition of SARS-CoV-2 cytopathic effect; higher = more antiviral protection, active = above 15. The note with it: 48 h. In general terms: Protection from cytopathic effect is a common read-out in antiviral testing.

Turning to `CC(=O)OCC(=O)[C@H]1CC[C@H]2[C@@H]3CCC4=CC(=O)CC[C@]4(C)[C@H]3CC[C@]12C` [deoxycorticosterone-acetate], the “inhibition of SARS-CoV-2 cytopathic effect” value (“inhibition” for short) is, setting by setting: (1 nM) -2.24%; (8.33 nM) 0.58%; (100 nM) -1.58%; (833.33 nM) -4.23%; (10000 nM) -0.48%.
Regarding `CCCOC(=O)c1ccccc1` [propyl-benzoate], the “inhibition” value (1 nM) is 2.41%; the “inhibition” value (8.33 nM) is 0.41%; the “inhibition” value (100 nM) was -0.99%; the “inhibition” value (833.33 nM) is 0.39%; the “inhibition” value (10000 nM) was 2.1%.
For `Cn1ncc2c(N3CCOCC3)nc(-c3cccc(O)c3)nc21`, in that order: -0.24%, -1.45%, 0.03%, 1.57% and -0.01%.
In the case of `COc1ccc2c(OCc3nnc4ccc(-c5ccccc5)nn34)ccnc2c1`, the “inhibition” value (1 nM) is 1.19%; the “inhibition” value (8.33 nM) was -0.48%; the “inhibition” value (100 nM) was 0.42%; the “inhibition” value (833.33 nM) is -0.17%; the “inhibition” value (10000 nM) was 1.81%.
`CCCOc1ccc2c(c1)CC[C@@H]1[C@@H]2CC[C@]2(C)[C@@H](OC)CC[C@@H]12` [promestriene]: the “inhibition” value reads like this: (1 nM) -1.76%; (8.33 nM) -1.33%; (100 nM) -0.65%; (833.33 nM) -2.33%; (10000 nM) -2.79%.
For `CN1CCC[C@@H](CC2c3ccccc3Sc3ccccc32)C1` (racemic) [metixene], in that order: -0.25%, 1.09%, 1.62%, -0.01% and 42.2% (active).
Take `C[C@H](Nc1cc(NS(=O)(=O)N2CCC2)nc(SCc2cccc(F)c2F)n1)[C@@H](O)CO`: the “inhibition” value by setting is: (1 nM) 3.09%; (8.33 nM) 1.5%; (100 nM) 0.2%; (833.33 nM) 0.91%; (10000 nM) 2.14%.
Taken in the same sequence, the figures for `CCN(CC)C(=O)N[C@H]1C=C2c3cccc4[nH]cc(c34)C[C@H]2N(C)C1` [lisuride] were -0.02%, 2.67%, 0.39%, 7.27% and -0.37%.
As to `COc1ncc2cc(C(=O)Nc3cc(C(=O)NCc4cccc(Cl)c4)ccc3Cl)c(=O)[nH]c2n1`, the “inhibition” value by setting is: (1 nM) -2.51%; (8.33 nM) 1.46%; (100 nM) 0.99%; (833.33 nM) 0.54%; (10000 nM) 2.62%.
For `CS(=O)(=O)c1ccc(Oc2cc(F)cc(C#N)c2)c2c1[C@H](O)C(F)(F)C2`, in that order: 0.26%, 2.61%, 0.38%, -1.3% and 0.01%.
For `CC(C)(C)NC(=O)[C@@H](c1cccnc1)N(C(=O)c1ccco1)c1ccc(C(C)(C)C)cc1`, in that order: -0.21%, 1.78%, 0.92%, -2.61% and -3.73%.
As for `CC(C)c1nc(CN(C)C(=O)N[C@H](C(=O)N[C@@H](Cc2ccccc2)C[C@H](O)[C@H](Cc2ccccc2)NC(=O)OCc2cncs2)C(C)C)cs1` [Ritonavir], the “inhibition” value by setting is: (1 nM) 0.39%; (8.33 nM) 1.47%; (100 nM) 0.46%; (833.33 nM) 1.28%; (10000 nM) -1.6%.
Regarding `CC(C)(O)[C@@H]1[C@H]2OC(=O)[C@@H]1[C@]1(O)C[C@H]3O[C@]34C(=O)O[C@H]2[C@]14C` [picrotin], the “inhibition” value is -0.34% (1 nM); 1.31% (8.33 nM); 1.26% (100 nM); -0.13% (833.33 nM); 3.22% (10000 nM).
For `Oc1ccc2c3c1O[C@H]1c4c(c5ccccc5n4Cc4ccccc4)C[C@@]4(O)[C@@H](C2)N(CC2CC2)CC[C@]314` [N-benzylnaltrindole], in that order: 0.62%, 0.67%, 2.73%, -0.06% and 34% (active).
Taken in the same sequence, the figures for `Clc1cccc(C(c2ccc3[nH]cnc3c2)n2ccnc2)c1` (stereo not given) [liarozole] were 0.27%, 3.78%, 1.18%, 1.7% and 1.64%.
Taken in the same sequence, the figures for `O=[N+]([O-])c1ccc(O)c([N+](=O)[O-])c1` [2,4-dinitrophenol] were 2.74%, 2.11%, 5.04%, 2.61% and 2.69%.
Take `COC(=O)[C@@H]1[C@H]2C[C@H]3c4[nH]c5ccccc5c4CCN3C[C@@H]2CC[C@@H]1O` [yohimbine]: the “inhibition” value runs as follows: (1 nM) 0.18%; (8.33 nM) 2.4%; (100 nM) 1.41%; (833.33 nM) -1.6%; (10000 nM) -0.14%.
For the compound `COC(=O)[C@H](CC(C)C)NC(=O)c1ccc(NC[C@@H](N)CS)cc1-c1cccc2ccccc12`, the “inhibition” value (1 nM) is -1.19%; the “inhibition” value (8.33 nM) is 4.63%; the “inhibition” value (100 nM) is -0.9%; the “inhibition” value (833.33 nM) was -1.25%; the “inhibition” value (10000 nM) was -4.69%.
Taken in the same sequence, the figures for `CC1(COc2ccc3c(c2)ncn3-c2ccc3cccc(N4CCC(N)CC4)c3n2)COC1` [crenolanib] were -0.58%, 1.15%, 2.74%, 2.21% and 0.74%.
Take `NCC(=O)N[C@@H](CCC(N)=O)C(=O)O`: the “inhibition” value runs as follows: (1 nM) 0.35%; (8.33 nM) -1.25%; (100 nM) -2.03%; (833.33 nM) 2.57%; (10000 nM) -2.42%.
For the compound `N=C(N)Nc1ccc(C(=O)Oc2ccc3cc(C(=N)N)ccc3c2)cc1` [nafamostat], the “inhibition” value is, setting by setting: (1 nM) 1.66%; (8.33 nM) 4.06%; (100 nM) 4.33%; (833.33 nM) 3.65%; (10000 nM) 4.81%.
For `CCNC(=O)[C@@H]1CCCN1C(=O)[C@H](CCCNC(=N)N)NC(=O)[C@H](CC(C)C)NC(=O)[C@@H](C)NC(=O)[C@H](Cc1ccc(O)cc1)NC(=O)[C@H](CO)NC(=O)[C@H](Cc1c[nH]c2ccccc12)NC(=O)[C@H](Cc1cnc[nH]1)NC(=O)[C@@H]1CCC(=O)N1` [alarelin], in that order: -0.73%, -1.67%, 0.97%, 1.34% and -0.57%.
Take `CC(C)n1cnc2c(C(=O)N[C@H]3CN4CCC3CC4)cc(Cl)cc21`: the “inhibition” value is, setting by setting: (1 nM) -1.27%; (8.33 nM) -1.37%; (100 nM) -1.13%; (833.33 nM) 1.32%; (10000 nM) -4.61%.
Turning to `CC1=C(CCC(=O)O)c2cc3[nH]c(cc4nc(cc5[nH]c(cc1n2)c(C)c5C(C)O)C(C)=C4C(C)O)c(C)c3CCC(=O)O` (stereo not given) [hematoporphyrin], the “inhibition” value is, setting by setting: (1 nM) 0.75%; (8.33 nM) 5%; (100 nM) 1.48%; (833.33 nM) -0.76%; (10000 nM) -6.32%.
Taken in the same sequence, the figures for `Cc1noc(C)c1-c1ccc(-c2cc(C(N)=O)c(NC(N)=O)s2)c(O[C@H]2CCNC2)c1` were 1.7%, 2.12%, 2.46%, -12.1% and 2.19%.
For `CC(=O)CC(=O)O` [lithium-acetoacetate], the “inhibition” value was -0.56% (1 nM); -0.05% (8.33 nM); 1.48% (100 nM); 1.82% (833.33 nM); 0.27% (10000 nM).
